{"source": "ChEMBL document CHEMBL4888484", "about": "“Replenishing the malaria drug discovery pipeline: Screening and hit evaluation of the MMV Hit Generation Library 1 (HGL1) against asexual blood stage Plasmodium falciparum ,using a nano luciferase reporter read-out” (2022)", "note": "The campaign covered roughly 4,800 compounds. About 420 (8.8%) showed an effect of 50% or more. What follows is part of a selection rich in strong results, with near analogues and random picks from the rest."}
{"system": "Plasmodium falciparum", "assay": "Confirmatory screen in NF54 nanoGlo assay, in single point, at 2uM, 72h", "assay_type": "functional, Erythrocyte", "details": "timepoint 72 hour", "units": {"% Inhibition": "%"}}
{"smiles": "COc1cccc([C@H]2CC(=O)Nc3c2cnn3C)c1", "% Inhibition": -8}
{"smiles": "CC(NC(=O)N1CCCCC1)(C(F)(F)F)C(F)(F)F", "% Inhibition": 7}
{"smiles": "Cc1nccc(N(C)C2CC(Oc3ccccc3)C2(C)C)n1", "note": "(centres undefined)", "% Inhibition": -5}
{"smiles": "CC1(C)C(NCC(O)COc2ccc(F)c(F)c2)[C@@H]2CCC[C@@H]21", "note": "(some centres undefined)", "% Inhibition": 72}
{"smiles": "CCn1cc(Cl)c(C(=O)N2N=C3/C(=C/c4ccc(C)cc4)CCCC3C2c2ccc(C)cc2)n1", "note": "(centres undefined)", "% Inhibition": 7}
{"smiles": "O=C(c1ccccc1)c1ccc(O)c(CN2CCCN(c3ccc(C(F)(F)F)cn3)CC2)c1O", "% Inhibition": 79}
{"smiles": "COc1ccc(CCc2nc(NC(=O)c3nc(C)sc3C)n[nH]2)cc1OC", "% Inhibition": 65}
{"smiles": "COc1ccc(-c2cc3n(n2)C[C@@](C)(C(=O)NCc2ccccc2OC)N(c2cccc(OC)c2)C3=O)cc1", "% Inhibition": 49}
{"smiles": "Cc1ccc(N2C[C@@H](c3nnc(NC(=O)Cc4ccc(Cl)cc4)o3)CC2=O)cc1", "% Inhibition": -13}
{"smiles": "CC(C)n1[nH]c(=O)c2c(C3CCCCC3)c3sc(=O)[nH]c3nc21", "% Inhibition": -3}
{"smiles": "CCc1cc(C(=O)N(CC)c2ccccc2)c2c(C)noc2n1", "% Inhibition": -7}
{"smiles": "O=C(CCn1nc(-c2ccc(Br)cc2)ccc1=O)NCc1ccc2c(c1)OCO2", "% Inhibition": -4}
{"smiles": "c1ccc(-c2c[nH]c([C@H]3CCCN(c4ncnc5[nH]ncc45)C3)n2)cc1", "% Inhibition": -4}
{"smiles": "CC(C)N(C(=O)c1cc(O)nc2ccccc12)C1CC1", "% Inhibition": -2}
{"smiles": "CC(C)(C)CC(=O)Nc1ccc2c(c1)C(N1CCCCC1)=Nc1ccccc1O2", "% Inhibition": -13}
{"smiles": "COC1(C)CC(NC(=O)C(C(C)C)N2CCCS2(=O)=O)C1(C)C", "note": "(centres undefined)", "% Inhibition": -9}
{"smiles": "CCCN(CCC)C(=O)CCC(=O)N[C@]1(C(F)(F)F)CCc2ccccc21", "% Inhibition": 15}
{"smiles": "COc1cccc(-c2cc(O)cc(CC[C@H]3CCCCN3)c2)n1", "% Inhibition": 73}
{"smiles": "O=C(Cn1c(Cc2ccc(Cl)cc2)nc2ccccc21)Nc1ccccc1", "% Inhibition": 14}
{"smiles": "Cc1nc2cc(NC(=O)[C@@]3(C)CCCN(C(=O)c4ccccc4)C3)ccc2o1", "% Inhibition": 57}
{"smiles": "Cc1noc(C)c1CN1C[C@@H]2Oc3cc(F)ccc3C(=O)N(C)[C@@H]2C1", "% Inhibition": 92}
{"smiles": "Cc1ccc(/N=C(\\N)C(Cl)(Cl)Cl)c(C)c1", "% Inhibition": -2}
{"smiles": "CCCCC[C@H](C)NC(=O)CCC(=O)Nc1cccnc1", "% Inhibition": -11}
{"smiles": "COc1ccc(CCc2nnc(NC(=O)Cc3c(C)noc3C)[nH]2)cc1OC", "% Inhibition": 15}
{"smiles": "CCc1n[nH]c(C(=O)N2CC3CCCN3CC2CC)c1Br", "note": "(centres undefined)", "% Inhibition": 7}
{"smiles": "CCOC(=O)N1CCN(C(=O)C2c3ccccc3C(=O)N(C3CCCCC3)C2c2ccc(OC)cc2)CC1", "note": "(centres undefined)", "% Inhibition": -4}
{"smiles": "CC(CC1OCC(C[N+]2(Cc3ccccc3)CCCCC2)O1)CC(C)(C)C", "note": "(centres undefined)", "% Inhibition": 57}
{"smiles": "Cc1cccc(NC(=O)c2c(C)sc3ncnc(N4CCCCC4)c23)c1C", "% Inhibition": 10}
{"smiles": "CCOc1ccc(NC(=O)c2ccc3c(c2)N(CC)[C@@H]2CCCCN2C3=O)cc1", "% Inhibition": 7}
